In PubChem BioAssay (NCI):
Where “and” joins values, the source holds several entries; their conditions need not be identical. Equal values may be shown once. The panel holds about 83,000 compounds, 20% with a hit somewhere; the sample as a whole holds those more often.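 48-hour exposure, single concentration, 96-well plates; percent growth endpoint where 0 means no net growth. Active: below 10.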 Calls of active or inactive are those of the source.

Key:
Test in all cases: NCI-60 one-dose screen, 48 h (100 = growth as untreated, 0 = no growth, -100 = all killed)
Conditions in all cases: 10 µM unless noted
[1] = test system: T-47D breast
[2] = test system: BT-549 breast
[3] = test system: MDA-MB-435 melanoma
[4] = test system: SW-620 colon
[5] = test system: MCF7 breast
[6] = test system: HCT-116 colon
[7] = test system: HCC-2998 colon
[8] = test system: KM12 colon

Measured: growth

C#Cc1cc(C(=O)Nc2ccc(CN3CCN(C)CC3)c(C(F)(F)F)c2)ccc1C
inactive: [1] 79% | [2] 101% | [3] 28.1% | [4] 81.3% | [5] 70.1% | [6] 47.8% | [7] 90.2% | [8] 70.3%

O=C1/C(=C/c2cn(-c3ccccc3)nc2-c2ccccc2)SC(=S)N1c1ccc(Cl)cc1
inactive: [1] 82.1% | [2] 78.2% | [3] 74.1% | [4] 84.4% | [5] 82.2% | [6] 64.1% | [7] 76.3% | [8] 60.5%

O=C(/C=C/C12c3ccccc3C(c3ccccc31)C1C(=O)NC(=O)C12)c1ccncc1 (configuration not stated)
inactive: [2] 15.7% | [4] 13.4% | [7] 88.2%
active: [1] -4.38% | [3] 9.93% | [5] 3.34% | [6] -16.5% | [8] 7.72%

COc1ccc(N2CCN(S(=O)(=O)c3oc(-c4ccccc4)nc3C#N)CC2)cc1
inactive: [1] 73.1% | [2] 77.5% | [3] 65.2% | [5] 31.2% | [6] 15.4% | [7] 100% | [8] 104%
active: [4] 7.02%

N=c1c2c(-c3ccccc3)c(-c3ccccc3)oc2ncn1NC(=O)c1cccnc1
inactive: [1] 96.2% | [2] 103% | [3] 104% | [4] 106% | [5] 98.5% | [6] 96.1% | [7] 118% | [8] 95.6%

Cc1ccc(-c2nc3nc(-c4ccccc4)nc(N4CCCNCC4)c3o2)cc1
active: [1] -45% | [3] -83.1% | [4] -57.5% | [5] -78.4% | [6] -71.4% | [7] -74.9% | [8] -92.3%
inactive: [2] 18%

Nc1nc2ccccc2c2c(=O)c3ccc(Cl)cc3sc12
inactive: [1] 53.9% | [2] 94.3% | [3] 101% | [4] 76% | [5] 29.9% | [6] 82.1% | [7] 114% | [8] 87.5%

CCCCCCCCCCCCCCCC(=O)O[C@@H]1[C@@H](O)[C@@H](O)C([C@H](NC(=O)[C@@H]2C[C@@H](CCC)CN2C)[C@H](C)Cl)O[C@@H]1SC (some centres not stated)
inactive: [1] 96.1% | [2] 99.4% | [3] 107% | [4] 114% | [5] 102% | [6] 103% | [7] 115% | [8] 101%

Cc1ccc2nc3ccccc3c(NCc3ccc(Cl)cc3)c2c1
inactive: [1] 57.9% | [2] 75.6% | [3] 70.3% | [4] 32.1% | [6] 14.7% | [8] 77.1%
active: [5] -20.8% | [7] -79%

Nc1ccc(S(=O)(=O)c2ccc(N)cc2)cc1
inactive: [1] 104% and 100% | [2] 104% and 110% | [3] 94.6% | [4] 108% and 92.5% | [5] 99.5% and 104% | [6] 107% and 94.9% | [7] 98% and 108% | [8] 106% and 109%

COC(=O)c1nc(-c2ccc(C)cc2)oc1Sc1ccc(C)cc1
inactive: [1] 72.9% | [2] 101% | [3] 103% | [4] 103% | [5] 93.7% | [6] 99.4% | [7] 110% | [8] 98.6%

COc1ccc2c(c1)oc1c(C)c3c(c(C)c12)C(=O)N(Nc1ccccc1)C3=O
inactive: [1] 88.1% | [2] 91.6% | [3] 104% | [4] 110% | [5] 94.7% | [6] 96% | [7] 105% | [8] 97.4%

O=Nc1c(O)ccc2ccccc12
6.49% (active) and 81% (inactive): [6]
inactive: [1] 15.5% and 76.1% | [2] 94.5% and 90.8% | [4] 27.5% and 83.9% | [5] 67.8% and 78.1% | [7] 110% and 97.4% | [8] 66.8% and 109%
-83.9% (active) and 116% (inactive): [3]

Cc1cnc(C(=O)NNc2nc3sc4c(c3c(=O)[nH]2)C(C)CCC4)cn1 (configuration not stated)
inactive: [1] 30.4% | [2] 39.5% | [3] 31.4% | [4] 35.3% | [5] 13.9% | [6] 22.5% | [7] 11.1% | [8] 17.5%

COc1ccc(CCNC(=O)COc2cc3c(Nc4ccc(F)c(Cl)c4)ncnc3cc2OC)cc1OC
inactive: [1] 70% | [2] 99.5% | [3] 97.2% | [4] 101% | [5] 91.9% | [6] 107% | [7] 101% | [8] 96.9%

CCN(CC)/C([O-])=c1\cccc\c1=C1\N=C(c2ccccc2)N=C1[n+]1ccc(-c2ccccc2)cc1
inactive: [1] 90.5% | [2] 93.3% | [3] 96.8% | [4] 91.6% | [5] 93% | [6] 97% | [7] 93.3% | [8] 96.3%

CC(C)=CCc1cc(O)c(O)c2oc3cc(O)cc(O)c3c(=O)c12
inactive: [1] 69.5% | [2] 75.1% | [3] 61.1% | [4] 61.9% | [5] 91.6% | [6] 43.1% | [7] 104% | [8] 59.8%

CC(C)(C)c1cc(C(C)(C)c2ccccc2)cc(Cc2cc(C(C)(C)c3ccccc3)cc(C(C)(C)C)c2O)c1O
inactive: [1] 95.3% | [2] 93.1% | [3] 115% | [4] 104% | [5] 94.6% | [6] 93.1% | [7] 107% | [8] 106%

COc1ccc(C2Nc3nc(SC)nc(N)c3N=C3c4ccccc4CCC32)cc1 (configuration not stated)
inactive: [1] 80% | [2] 105% | [3] 93.2% | [4] 76.1% | [5] 62.9% | [6] 51.5% | [7] 103% | [8] 85.9%

O=C(c1ccc(Nc2nccc(NCCCNc3ccnc4cc(Cl)ccc34)n2)cc1)N1CCCCC1
inactive: [1] 54.3% | [2] 64.9% | [3] 34.1% | [4] 26.3% | [5] 23.1% | [6] 26.7% | [7] 26% | [8] 37.5%

O=S(=O)(Nc1ccc(F)cc1)c1ccc(-c2cnc(C3CC3)o2)cc1
active: [3] -10.3%
inactive: [1] 32.6% | [2] 52.8% | [4] 20.6% | [5] 16.3% | [6] 18.8% | [7] 56.4% | [8] 21.2%

Nc1nc(Nc2ccc(F)cc2)nn1C(=O)c1cc(Cl)ccc1Cl
inactive: [1] 84.9% | [2] 80% | [3] 88.8% | [4] 71.4% | [5] 48.8% | [6] 58.6% | [7] 86.3% | [8] 51.4%

COc1cc(/C=C(/c2ccccc2)[N+](=O)[O-])c(OC)c2c1OCO2
active: [1] -55.9% | [2] -84.4% | [3] -23% | [4] -40.5% | [5] -36.4% | [6] -86.4% | [7] -91% | [8] -50.8%

CC(=O)N1N=C(c2ccc(F)cc2)CC1c1sc(N(C)Cc2ccccc2)nc1Cl (configuration not stated)
inactive: [1] 74.1% | [2] 95.2% | [3] 96.5% | [4] 99.4% | [5] 76% | [6] 84.5% | [7] 91.2% | [8] 92.4%

NNCCc1ccccc1
inactive: [1] 106% and 95.2% | [2] 103% and 107% | [3] 109% and 97.2% | [4] 106% and 94.6% | [5] 98.5% and 86.6% | [6] 103% and 93.5% | [7] 110% and 98.5% | [8] 111% and 99.5%

CC1=C2[C@@H](CC1)[C@]1(C)O[C@@](C3CC3)(C[C@H]1OC(=O)CO)[C@H]2OC(=O)/C=C/c1ccccc1
inactive: [1] 82.2% | [3] 104% | [4] 103% | [5] 96.4% | [6] 89.4% | [7] 88.4% | [8] 97.1%
active: [2] 6.63%

O=[N+]([O-])c1ccc(S(=O)Cc2ccccc2)c([N+](=O)[O-])c1 (configuration not stated)
active: [4] -71.3% and -38.1% | [6] -88.5% and -82.3%
41.1% (inactive) and 5.89% (active): [5]
29.7% (inactive) and -21.4% (active): [1]
inactive: [2] 66.3% and 67.5% | [3] 76.2% and 78% | [7] 97.2% and 97.5% | [8] 77.1% and 101%

COc1ccc(S(=O)(=O)Nc2cc(Sc3cccc4cccnc34)c(O)c3ccccc23)cc1
active: [1] -30.9% | [4] -59.2% | [5] -50.5% | [6] -36.8%
inactive: [2] 27.7% | [3] 16.4% | [7] 38.6% | [8] 20.3%

CCC(=O)Oc1cc(Cl)c(Cl)cc1Cl
inactive: [1] 101% | [2] 102% | [3] 107% | [4] 107% | [5] 93% | [6] 94.3% | [7] 94.8% | [8] 107%
